Compounds without any hit were thinned out: in the full panel of roughly 83,000, 20% have a hit.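 Negative percent growth values reflect cell death: -40 means 40% of the cells present at the start died, and -100 means all died.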 Unmarked numbers belong to inactive results. Active and inactive are the calls of the source. The calls were made as follows: active = growth percent below 10; inactive = the rest.

The subject of the test is NCI-H23 lung. Description: NCI-60 one-dose screen, 48 h (100 = growth as untreated, 0 = no growth, -100 = all killed). Conditions: 10 µM unless noted.
In the case of `CCCCc1ccc(NS(=O)(=O)c2cc3c4c(c2)CCN4C(=O)CC3)cc1`, the growth was 21.2%. The same measure for `O=C1/C(=C/c2ccc(O)cc2)COc2ccc(O)cc21`: 92.2%; for `Cc1cc(Nc2ccc(OCc3ccccc3)cc2)nc2cc(O)ccc12`: 55%. The same measure for `O=C(c1nc2ccccc2[nH]1)C1[C@@H](c2cccc(O)c2)C2CC3CCCCC3N2[C@@]12C(=O)Nc1cc(Cl)ccc12` (some centres undefined): 48.6%; for `O=c1oc2ccc(Br)cc2c(=O)n1-c1ccc(Br)cc1F`: -38.4% (active). The same measure for `O=C(/C=C/c1ccc(C(F)(F)F)cc1)c1ccc(Nc2nc(NCCO)nc(N3CCOCC3)n2)cc1`: 39.4%; for `C#CCn1cc(C=C2C(=O)N(C)C(=O)N(C)C2=O)c2cc(Cl)ccc21`: 110%. Regarding `COc1ccc(/C=C2/SC(=O)N(CC(=O)N3CCN(c4cc5c(cc4F)c(=O)c(C(=O)O)cn5C4CC4)CC3)C2=O)cc1`, the growth was 100%. The same measure for `CCOC(=O)C1=C(C)N=c2s/c(=C\c3ccccc3O)c(=O)n2C1c1ccc(OC)c2ccccc12` (centres undefined): 82.3%; for `Nc1ccc(-c2ccc(-c3ccccc3N)c3[nH]c4ccccc4c23)cc1`: 28.4%; for `CCOC(=O)c1c2c(n3cccc(Cl)c13)C(=O)c1ncccc1C2=O`: 34.2%.

With `O=C(Nc1ccc(C23CC4CC(CC(c5ccccc5)(C4)C2)C3)cc1)c1cccs1`, the growth is 71.4%. `Cc1ccc2sc3c(NCCCNCCO)nc4ccccc4c3c(=O)c2c1`: the growth was 75.2%. The same measure for `COc1ccccc1N1CCN(C(CNS(=O)(=O)c2ccc(Cl)cc2)c2cccnc2)CC1` (centres undefined): 96.6%.

For the origin of these results see PubChem BioAssay (NCI).
